# Inconclusive results are not listed. Calls of active or inactive are those of the source.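 Rule for the calls, unless noted: active = inhibition above the screen-wide mean plus 3 SD, about 51%; inactive = the rest.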
# Experiments:
# [1] = rapamycin-like changes in RPL19A-GFP expression – cell-based, S. cerevisiae, multiplex flow cytometry, primary screen (AID 1862; in the data active = percent of DMSO control GFP below about 86%;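 note: lower values mimic rapamycin by blocking the RPL19A rise seen in DMSO cells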); settings: S. cerevisiae RPL19A-GFP strain, flow cytometry fluorescence, 3 h; at 10 µM; stronger effect = lower value
# [2] = TOR pathway GLN3 branch reporter MEP2-GFP changes – S. cerevisiae, multiplex flow cytometry, primary screen (AID 1867;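 active = GFP response, as percent of the DMSO control, above the screen-wide mean plus 3 SD, about 139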;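 note: median GFP channel fluorescence of barcode-gated MEP2-GFP cells measured by flow cytometry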); settings: S. cerevisiae MEP2-GFP strain, 3 h, at 10 µM, stronger effect = higher value, 100% means same as DMSO wells
# [3] = TOR pathway RTG branch CIT2 reporter changes – S. cerevisiae, GFP fusion, multiplex flow cytometry, primary screen (AID 1870;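 active = percent response above a set limit, the screen-wide mean plus 3 SD, cut at about 130% in these data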;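 note: barcoded CIT2-GFP strain pooled with four other GFP strains with rapamycin as positive control; median GFP fluorescence per well over plate mean of DMSO wells so 100% = DMSO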); settings: S. cerevisiae CIT2-GFP expression, 3 h, at 10 µM, stronger effect = higher value
# [4] = TOR pathway LAP4-GFP level changes – S. cerevisiae, multiplex flow cytometry, primary screen (AID 1873;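 active = GFP signal, as percent of the solvent control, above the screen mean plus 3 SD, about 149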); settings: S. cerevisiae LAP4-GFP expression, 3 h, at 10 µM, stronger effect = higher value
# [5] = yeast AGP1-GFP level changes, GLN3 branch – cell-based, multiplex flow cytometry, S. cerevisiae, primary screen (AID 1887;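 active = GFP signal above the screen-wide mean plus 3 SD, that is over about 124.5% of the solvent control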;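 note: AGP1-GFP fusion strain of S. cerevisiae within a five-strain barcoded multiplex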); settings: 3 h, at 10 µM, stronger effect = higher value
# [6] = reduced mouse 2C T cell binding to pMHC/ICAM-1 vesicles – MLPCN validation set, flow cytometry, LFA-1/ICAM-1 modulator project, pilot screen (AID 2523;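 active = response below a set limit, under 55% cells CD8-positive and vesicle-bound, and CD8 cells' 90th-percentile brightness under 279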;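 for vesicle binding response: mean PE anti-B7-1 fluorescence of CD8+ cells relative to row control; 100% = QL9-loaded vesicles with DMSO vehicle in the same plate row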); settings: 2C mouse CD8+ T cells, at 7 µM, stronger effect = lower value; double positive events: measured here: CD8+/vesicle+ event percentage
# [7] = target: Integrin beta-1 (Homo sapiens) + Integrin alpha-4 (Homo sapiens) (UniProt P13612+P05556); assay: alpha4beta1 integrin LIBS antibody binding reduction – U937 cells, HUTS-21 mAb, flow cytometry, validation set, VLA-4 allosteric modulator project, pilot screen (AID 2674;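 active = inhibition above 50%, about 3 SD of the validation set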;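 note: antibody binding induced by the VLA-4 ligand LDV present at three times its Kd; 0% = LDV ligand with antibody and no compound and 100% = antibody without LDV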); settings: HUTS-21 LIBS mAb binding, at 6.7 µM, stronger effect = higher value, binding induced by LDV ligand
# Integrin beta-1 (Homo sapiens) + Integrin alpha-4 (Homo sapiens), sequence (P05556 whole entry, looked up): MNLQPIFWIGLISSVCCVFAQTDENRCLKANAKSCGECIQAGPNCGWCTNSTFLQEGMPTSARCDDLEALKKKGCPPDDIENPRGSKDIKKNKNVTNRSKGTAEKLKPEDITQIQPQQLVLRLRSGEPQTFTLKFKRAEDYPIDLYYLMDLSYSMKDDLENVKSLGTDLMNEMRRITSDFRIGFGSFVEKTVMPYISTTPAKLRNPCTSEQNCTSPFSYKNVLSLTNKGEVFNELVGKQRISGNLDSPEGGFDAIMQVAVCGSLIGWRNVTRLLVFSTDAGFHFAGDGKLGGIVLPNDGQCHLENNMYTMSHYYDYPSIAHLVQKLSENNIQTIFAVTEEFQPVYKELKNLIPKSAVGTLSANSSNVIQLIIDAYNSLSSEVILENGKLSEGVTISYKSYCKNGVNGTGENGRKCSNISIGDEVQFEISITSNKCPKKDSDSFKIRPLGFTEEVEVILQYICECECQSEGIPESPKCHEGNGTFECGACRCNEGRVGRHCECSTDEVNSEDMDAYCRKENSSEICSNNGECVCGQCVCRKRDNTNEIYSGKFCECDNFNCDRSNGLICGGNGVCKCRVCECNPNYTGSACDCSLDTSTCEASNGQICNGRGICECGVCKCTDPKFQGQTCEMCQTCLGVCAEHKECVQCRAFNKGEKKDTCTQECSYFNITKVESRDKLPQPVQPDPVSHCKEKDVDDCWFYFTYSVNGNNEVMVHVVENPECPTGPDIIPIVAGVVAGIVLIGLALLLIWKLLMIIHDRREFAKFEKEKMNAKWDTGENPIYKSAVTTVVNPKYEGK
# Integrin beta-1 (Homo sapiens) + Integrin alpha-4 (Homo sapiens), sequence (P13612 whole entry, looked up): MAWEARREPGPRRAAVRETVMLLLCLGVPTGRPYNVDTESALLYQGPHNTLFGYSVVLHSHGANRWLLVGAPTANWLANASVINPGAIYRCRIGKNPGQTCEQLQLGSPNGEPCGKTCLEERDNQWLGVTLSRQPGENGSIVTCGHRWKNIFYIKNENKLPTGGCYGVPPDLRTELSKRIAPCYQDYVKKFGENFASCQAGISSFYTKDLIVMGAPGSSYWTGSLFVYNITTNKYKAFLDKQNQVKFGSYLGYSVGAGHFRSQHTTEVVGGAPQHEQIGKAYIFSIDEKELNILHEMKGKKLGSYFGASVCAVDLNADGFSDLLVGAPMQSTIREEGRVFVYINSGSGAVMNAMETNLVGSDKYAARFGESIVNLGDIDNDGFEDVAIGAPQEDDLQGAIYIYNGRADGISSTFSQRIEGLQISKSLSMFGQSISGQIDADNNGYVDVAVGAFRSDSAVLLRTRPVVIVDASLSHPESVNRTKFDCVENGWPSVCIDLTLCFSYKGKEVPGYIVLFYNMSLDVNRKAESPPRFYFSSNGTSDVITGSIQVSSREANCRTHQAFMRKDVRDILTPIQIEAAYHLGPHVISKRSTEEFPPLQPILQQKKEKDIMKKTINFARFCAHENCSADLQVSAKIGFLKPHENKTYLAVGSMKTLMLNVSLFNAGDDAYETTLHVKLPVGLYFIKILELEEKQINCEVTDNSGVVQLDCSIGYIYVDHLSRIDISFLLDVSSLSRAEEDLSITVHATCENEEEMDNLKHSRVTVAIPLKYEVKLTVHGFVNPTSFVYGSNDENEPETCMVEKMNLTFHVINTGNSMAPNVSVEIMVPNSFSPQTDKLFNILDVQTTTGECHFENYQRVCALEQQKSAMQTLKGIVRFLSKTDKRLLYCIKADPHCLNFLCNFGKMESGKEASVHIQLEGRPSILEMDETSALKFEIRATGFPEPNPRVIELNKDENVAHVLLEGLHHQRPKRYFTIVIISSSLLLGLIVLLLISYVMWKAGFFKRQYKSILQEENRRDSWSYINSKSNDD
# [8] = calorie-restriction mimetic ROS inhibitors, yeast – validation compound set, pilot screen (AID 2706;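 active = superoxide response below 65% of plate, a cut near 3 SD across the whole screen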;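 note: yeast exposed to compound for one week at 30 degrees C before staining; 100% = mean of all compound wells on the same plate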); settings: S. cerevisiae aging, superoxide DHE fluorescence; at 10 µM, stronger effect = lower value
# [9] = target: Beta-adrenergic receptor kinase 1 (Homo sapiens) (UniProt P25098); assay: GRK2 binders displacing RNA aptamer, biochemical, validation, human GRK2, bead flow cytometry (AID 488806;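 active = aptamer binding inhibition above 30%, about 3 SD of noise from non-fluorescent compounds; inactive = inhibition at or below 30%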); settings: bead-bound GRK2, FAM-aptamer displacement, at 10 µM, stronger effect = higher value
# Beta-adrenergic receptor kinase 1 (Homo sapiens), sequence (P25098 whole entry, looked up): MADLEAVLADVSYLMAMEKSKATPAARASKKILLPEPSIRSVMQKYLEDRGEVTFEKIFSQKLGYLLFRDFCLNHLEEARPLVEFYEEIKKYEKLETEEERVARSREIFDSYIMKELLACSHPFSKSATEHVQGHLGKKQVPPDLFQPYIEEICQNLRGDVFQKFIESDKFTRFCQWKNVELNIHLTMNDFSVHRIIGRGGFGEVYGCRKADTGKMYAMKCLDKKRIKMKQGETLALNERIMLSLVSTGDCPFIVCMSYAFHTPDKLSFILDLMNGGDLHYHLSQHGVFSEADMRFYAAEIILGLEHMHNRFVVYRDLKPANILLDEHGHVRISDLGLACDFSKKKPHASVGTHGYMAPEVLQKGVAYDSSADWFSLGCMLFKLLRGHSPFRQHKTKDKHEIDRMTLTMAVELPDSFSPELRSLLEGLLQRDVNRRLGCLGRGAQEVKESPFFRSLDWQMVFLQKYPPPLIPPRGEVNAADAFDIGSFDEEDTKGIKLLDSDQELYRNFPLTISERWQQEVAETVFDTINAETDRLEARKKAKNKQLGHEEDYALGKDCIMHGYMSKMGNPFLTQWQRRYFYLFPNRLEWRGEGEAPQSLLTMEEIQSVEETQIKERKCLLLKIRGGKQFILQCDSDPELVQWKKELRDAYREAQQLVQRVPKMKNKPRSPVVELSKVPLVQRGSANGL
# [10] = target: AP-2 complex subunit beta (Homo sapiens) (UniProt P63010); assay: beta-arrestin/AP2 interaction blockers – biochemical, validation set, GST-AP2 beads, flow cytometry, pilot screen (AID 504541;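 active = inhibition above 54%, about 3 SD of non-fluorescent compounds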;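 note: AP2 carries R879A mutation and is captured from E. coli lysate; bead-bound FITC arrestin peptide fluorescence measuring arrestin peptide binding to AP2; 0% = DMSO wells and 100% = excess unlabeled arrestin peptide control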); settings: FITC arrestin peptide, at 10 µM, stronger effect = higher value, AP2 beta2 appendage fragment, R879A mutant
# AP-2 complex subunit beta (Homo sapiens), sequence (P63010 whole entry, looked up, the tested form may be a part, one chain of several): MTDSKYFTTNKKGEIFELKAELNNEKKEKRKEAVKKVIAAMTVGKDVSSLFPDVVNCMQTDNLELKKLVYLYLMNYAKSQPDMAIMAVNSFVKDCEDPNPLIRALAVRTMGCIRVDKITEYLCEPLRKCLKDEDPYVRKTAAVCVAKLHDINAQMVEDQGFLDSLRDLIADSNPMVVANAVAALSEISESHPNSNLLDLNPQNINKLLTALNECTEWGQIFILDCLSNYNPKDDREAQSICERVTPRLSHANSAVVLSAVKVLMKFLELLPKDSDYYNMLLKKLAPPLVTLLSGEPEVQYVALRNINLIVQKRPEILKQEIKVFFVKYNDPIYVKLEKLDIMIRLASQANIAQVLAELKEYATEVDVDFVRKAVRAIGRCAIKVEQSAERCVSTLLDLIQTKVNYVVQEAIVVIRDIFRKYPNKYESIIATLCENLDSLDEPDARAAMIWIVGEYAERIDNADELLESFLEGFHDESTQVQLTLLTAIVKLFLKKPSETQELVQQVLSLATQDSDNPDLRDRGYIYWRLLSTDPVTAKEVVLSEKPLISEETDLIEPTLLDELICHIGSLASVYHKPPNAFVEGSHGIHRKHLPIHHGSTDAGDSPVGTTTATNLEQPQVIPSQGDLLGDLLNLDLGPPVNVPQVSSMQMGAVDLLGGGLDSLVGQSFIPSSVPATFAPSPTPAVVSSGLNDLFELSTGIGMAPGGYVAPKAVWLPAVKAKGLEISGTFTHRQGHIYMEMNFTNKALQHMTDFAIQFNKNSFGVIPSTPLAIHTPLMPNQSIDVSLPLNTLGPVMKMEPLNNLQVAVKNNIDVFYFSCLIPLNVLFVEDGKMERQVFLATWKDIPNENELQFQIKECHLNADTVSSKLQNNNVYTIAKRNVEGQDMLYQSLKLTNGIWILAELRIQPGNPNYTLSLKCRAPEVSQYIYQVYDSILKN
# [11] = cytosolic pH regulators acting via V-ATPase – S. cerevisiae, pHLuorin, HTS validation (AID 504600; in the data active = response above about 15%;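 note: plate controls were DMSO for no effect and reference compound for full effect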); settings: V-ATPase proton transport, at 10 µM, stronger effect = higher value
# [12] = tested on: anti-desmoglein-3 scFv antibody binding to human DSG3; assay: blockers of pathogenic pemphigus antibody–desmoglein-3 binding – biochemical, validation compound set, bead-based, flow cytometry, pilot screen (AID 588368;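 active = binding below the plate cutoff, the plate median minus 3 SD, with a reading above zero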;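 note: signal is the median channel fluorescence of bead-bound GFP antibody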); settings: Protein G beads, DSG3-Fc, scFv-GFP binding, at 10 µM, stronger effect = lower value
# [13] = Nile Red efflux blockade in pump-expressing yeast – validation compound set, multiplex, phenotypic, pilot screen (AID 588506;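 active = efflux inhibition above 0.42, the validation set average plus 4 SD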;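 note: Nile Red retained in cells so higher fluorescence means more efflux inhibition; 0 = negative control wells and 1 = enniatin B 25 µM full block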); settings: S. cerevisiae pump-expressing triplex, Nile Red efflux flow cytometry; at 10 µM; stronger effect = higher value; the pumps come from Candida albicans
# [14] = target: ATP-binding cassette sub-family B member 6 (Homo sapiens) (UniProt Q9NP58); assay: blockers of ABCB6-driven porphyrin uptake – K562-ABCB6 cells, flow cytometry, validation set, pilot screen (AID 588550); settings: K562-ABCB6 porphyrin accumulation, 1 h, at 10 µM, stronger effect = higher value;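 note: 0% = DMSO wells and 100% = benzethonium chloride 70 µM positive control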
# ATP-binding cassette sub-family B member 6 (Homo sapiens), sequence (Q9NP58 whole entry, looked up): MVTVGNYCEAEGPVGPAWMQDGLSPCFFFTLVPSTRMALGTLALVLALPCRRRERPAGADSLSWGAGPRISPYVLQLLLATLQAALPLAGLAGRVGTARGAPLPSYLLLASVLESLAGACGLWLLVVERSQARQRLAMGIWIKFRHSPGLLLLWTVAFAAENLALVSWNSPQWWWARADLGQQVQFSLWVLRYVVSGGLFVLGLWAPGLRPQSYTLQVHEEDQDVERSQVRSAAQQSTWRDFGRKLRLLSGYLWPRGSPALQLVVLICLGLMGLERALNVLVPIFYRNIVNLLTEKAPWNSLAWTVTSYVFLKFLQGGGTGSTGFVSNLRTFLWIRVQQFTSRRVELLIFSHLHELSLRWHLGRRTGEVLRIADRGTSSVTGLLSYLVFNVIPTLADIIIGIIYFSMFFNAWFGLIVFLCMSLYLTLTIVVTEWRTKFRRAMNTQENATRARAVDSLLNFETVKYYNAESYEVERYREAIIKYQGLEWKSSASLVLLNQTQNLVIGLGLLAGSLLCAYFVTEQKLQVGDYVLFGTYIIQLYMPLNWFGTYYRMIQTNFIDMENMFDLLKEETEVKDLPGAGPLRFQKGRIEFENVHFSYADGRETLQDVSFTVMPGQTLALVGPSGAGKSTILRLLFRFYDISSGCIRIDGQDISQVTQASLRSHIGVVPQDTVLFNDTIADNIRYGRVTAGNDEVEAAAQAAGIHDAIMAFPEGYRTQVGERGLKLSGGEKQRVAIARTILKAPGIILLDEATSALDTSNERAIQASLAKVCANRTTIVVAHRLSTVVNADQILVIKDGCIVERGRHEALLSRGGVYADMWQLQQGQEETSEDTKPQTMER
# [15] = AML differentiation inducers, ER-HoxA9 marrow cells – cell-based, GFP/MAC1 double positive, flow cytometry, validation set, primary screen (AID 588685;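 active = differentiation response of at least 50%, scaled between solvent and reference control, from cells with both markers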;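 note: compound exposure lasts four days before antibody staining and flow analysis; 0% = DMSO wells and 100% = 5 µM fulvestrant positive control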); settings: stronger effect = higher value, normalized: vehicle 0, fulvestrant 100
SMILES,percent of DMSO control GFP [1],GFP response vs DMSO [2],percent response of DMSO control [3],GFP response vs DMSO [4],"GFP response, % of DMSO [5]",double positive events [6] [%],vesicle binding response [6],inhibition [7],superoxide response (% of plate) [8],aptamer binding inhibition [9],inhibition [10],response [11],binding (% of control) [12],efflux inhibition (fraction of control) [13],inhibition [14],differentiation response [15]
CC(C)Oc1ccc(C(CC(=O)O)c2ccc(F)cc2)cc1 (stereo not given),102% (inactive),108% (inactive),92% (inactive),113% (inactive),90.4% (inactive),62.7,164% (inactive),9.09% (inactive),105% (inactive),5% (inactive),-6.35% (inactive),3.61% (inactive),96.7% (inactive),0.18 (inactive),5% (inactive),-18% (inactive)
Cc1ccc2c(c1)C(O)(c1c(C)[nH]c3ccccc13)C(=O)N2 (stereo not given),98.6% (inactive),97.9% (inactive),106% (inactive),96.4% (inactive),90.1% (inactive),57.8,259% (inactive),-4.9% (inactive),98.1% (inactive),-1% (inactive),-11.2% (inactive),-5.66% (inactive),102% (inactive),0.1 (inactive),5% (inactive),-34.1% (inactive)
COc1cccc(CN2CCN(C(=O)c3ccc(-c4ccccc4)cc3)CC2)c1,99.1% (inactive),103% (inactive),103% (inactive),113% (inactive),98.8% (inactive),52.5,189% (inactive),-6.77% (inactive),87.9% (inactive),2% (inactive),-7.96% (inactive),5.01% (inactive),99.5% (inactive),0.22 (inactive),7% (inactive),4.64% (inactive)
CC(C)NCC(O)COc1ccc(CC(N)=O)cc1 (stereo not given),99.2% (inactive),100% (inactive),105% (inactive),97.3% (inactive),99.1% (inactive),61.8,127% (inactive),-2.53% (inactive),82.7% (inactive),2% (inactive),-8.74% (inactive),0.46% (inactive),101% (inactive),-0.39 (inactive),6% (inactive),-2.69% (inactive)
O=c1nc2cccc3c2=c(/c1=C(\O)c1ccccc1)c1ccccc1c3=O,102% (inactive),102% (inactive),105% (inactive),96.4% (inactive),99.3% (inactive),47.4,175% (inactive),-23.6% (inactive),99.9% (inactive),8% (inactive),17.9% (inactive),1.67% (inactive),91% (inactive),-0.16 (inactive),9% (inactive),-6.66% (inactive)
Cc1nc(C)c(C)nc1C,101% (inactive),101% (inactive),102% (inactive),100% (inactive),103% (inactive),64.7,132% (inactive),12.8% (inactive),104% (inactive),-3% (inactive),31.6% (inactive),-7.78% (inactive),103% (inactive),0.25 (inactive),8% (inactive),3.03% (inactive)
C[C@@H]1C[C@H]2[C@@H]3CCC4=CC(=O)C=C[C@]4(C)[C@@]3(F)[C@@H](O)C[C@]2(C)[C@H]1C(=O)CO,102% (inactive),97.9% (inactive),109% (inactive),81.3% (inactive),96.6% (inactive),54.1,226% (inactive),-12.4% (inactive),107% (inactive),-2% (inactive),-3.18% (inactive),-6.95% (inactive),97.8% (inactive),-0.12 (inactive),6% (inactive),-11.5% (inactive)
O=[N+]([O-])c1ccc2cn[nH]c2c1,102% (inactive),106% (inactive),102% (inactive),93.3% (inactive),97.3% (inactive),60.3,265% (inactive),12.8% (inactive),97.5% (inactive),1% (inactive),-5.23% (inactive),-6.52% (inactive),98.2% (inactive),-0.05 (inactive),10% (inactive),-8.27% (inactive)
COc1ccc2c(c1)C(=O)CC(c1ccccc1F)O2 (stereo not given),95.8% (inactive),103% (inactive),93.9% (inactive),92.3% (inactive),87% (inactive),62,135% (inactive),10% (inactive),97% (inactive),0% (inactive),21.8% (inactive),-0.49% (inactive),94.1% (inactive),0.44 (active),-46% (inactive),-11.5% (inactive)
OCCN1CCN(CCCN2c3ccccc3Sc3ccc(Cl)cc32)CC1,104% (inactive),104% (inactive),100% (inactive),112% (inactive),121% (inactive),64.3,268% (inactive),68.7% (active),111% (inactive),-10% (inactive),29.9% (inactive),5.46% (inactive),115% (inactive),0.71 (active),-3% (inactive),-11.9% (inactive)
CC(COc1ccccc1)NC(C)C(O)c1ccc(O)cc1 (stereo not given),104% (inactive),101% (inactive),111% (inactive),103% (inactive),108% (inactive),55.7,203% (inactive),-496% (inactive),107% (inactive),-1% (inactive),37.9% (inactive),-3.92% (inactive),100% (inactive),-0.05 (inactive),9% (inactive),-19.6% (inactive)
CC(C)(C)NC[C@H](O)COc1nsnc1N1CCOCC1,94.4% (inactive),136% (inactive),108% (inactive),78.7% (inactive),93.1% (inactive),70.5,173% (inactive),17.1% (inactive),91.1% (inactive),3% (inactive),-3.6% (inactive),4.73% (inactive),96.3% (inactive),0.05 (inactive),9% (inactive),-0.82% (inactive)
COc1ccc2[nH]cc(C(=O)CCl)c2c1,103% (inactive),98.9% (inactive),102% (inactive),100% (inactive),102% (inactive),64.8,172% (inactive),-3.04% (inactive),101% (inactive),4% (inactive),24.1% (inactive),-6.9% (inactive),98.2% (inactive),-0.01 (inactive),3% (inactive),0% (inactive)
COc1cc2nc(N3CCN(C(=O)C4COc5ccccc5O4)CC3)nc(N)c2cc1OC (stereo not given),101% (inactive),108% (inactive),104% (inactive),110% (inactive),116% (inactive),61.4,203% (inactive),-8.78% (inactive),57.2% (active),1% (inactive),26.5% (inactive),-4.66% (inactive),108% (inactive),0 (inactive),-6% (inactive),3.88% (inactive)
CN=C1c2cc3cc(OC)ccc3n2CCN1C,101% (inactive),97.9% (inactive),102% (inactive),93.3% (inactive),99% (inactive),62,177% (inactive),11.9% (inactive),103% (inactive),4% (inactive),14.9% (inactive),-2.85% (inactive),98.8% (inactive),0.1 (inactive),2% (inactive),12.7% (inactive)
O=C1OC(c2ccc(O)cc2)(c2ccc(O)cc2)c2ccccc21,97.1% (inactive),102% (inactive),101% (inactive),103% (inactive),100% (inactive),62.5,180% (inactive),9.09% (inactive),99.3% (inactive),1% (inactive),28% (inactive),-0.84% (inactive),103% (inactive),-0.12 (inactive),6% (inactive),-24.4% (inactive)
Cc1ccccc1OCCSc1nc2ncnc(N)c2[nH]1,97.3% (inactive),105% (inactive),104% (inactive),99.4% (inactive),103% (inactive),51.9,163% (inactive),8.15% (inactive),97.8% (inactive),2% (inactive),-6.91% (inactive),3.1% (inactive),96.7% (inactive),0.06 (inactive),1% (inactive),-8.27% (inactive)
Cn1c(=O)oc2cc(S(=O)(=O)N3CCc4ccccc4C3)ccc21,101% (inactive),98.9% (inactive),102% (inactive),89.3% (inactive),97.8% (inactive),58.4,165% (inactive),15.6% (inactive),95.2% (inactive),2% (inactive),7.43% (inactive),2.89% (inactive),98.3% (inactive),-0.05 (inactive),10% (inactive),9.49% (inactive)
COC(=O)c1ccc(COc2ccc3c(C)c(C)c(=O)oc3c2C)o1,101% (inactive),97.9% (inactive),96.9% (inactive),92.3% (inactive),91.6% (inactive),57.7,157% (inactive),14.7% (inactive),96.2% (inactive),3% (inactive),4.76% (inactive),-2.54% (inactive),102% (inactive),0.06 (inactive),11% (inactive),9.49% (inactive)
CC1(C)c2ccccc2N2CC(=O)N(CC(N)=O)C21C (stereo not given),103% (inactive),99.9% (inactive),103% (inactive),109% (inactive),105% (inactive),61.8,243% (inactive),-5.84% (inactive),108% (inactive),3% (inactive),-1.94% (inactive),3.96% (inactive),97.8% (inactive),-0.35 (inactive),11% (inactive),-21.2% (inactive)

# — PubChem BioAssay
